According to PubChem BioAssay (NCATS):
Inconclusive results are not listed. Active and inactive are the calls of the source. Calls follow the shape of the dose curve; as a rule, active = well fitted curve in the direction sought with a large enough effect; inconclusive = small, poorly fitted or top-dose-only effect, or another doubt; inactive = no such curve, though single readings can be large; an effect the other way counts as inactive or inconclusive.

What follows are compounds tested against Metallo-beta-lactamase type 2 (Klebsiella pneumoniae) (UniProt C7C422) (assay: qHTS to identify inhibitors of the New Delhi Metallo-beta-lactamase (NDM): assay validation screen against the NCATS LOPAC Collection (AID 1794843;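 also: nitrocefin turnover by NDM-1 measured as 485 nm absorbance at plateau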)). Conditions: NDM-1 enzyme, nitrocefin hydrolysis, absorbance 485 nm; series mostly up to 38.4 µM; activity change, negative = inhibition: at the top concentration.
Metallo-beta-lactamase type 2 (Klebsiella pneumoniae), sequence (C7C422 whole entry, looked up): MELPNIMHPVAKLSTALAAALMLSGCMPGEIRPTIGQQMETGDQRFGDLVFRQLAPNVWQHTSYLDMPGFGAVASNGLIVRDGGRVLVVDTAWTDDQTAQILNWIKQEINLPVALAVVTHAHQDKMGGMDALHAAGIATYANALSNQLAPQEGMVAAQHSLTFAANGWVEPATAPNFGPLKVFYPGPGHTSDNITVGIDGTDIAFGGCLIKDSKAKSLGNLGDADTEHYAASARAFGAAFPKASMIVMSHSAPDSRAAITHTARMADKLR
Procedure, shortened: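 NDM-1 at 2 nM final in 50 mM HEPES pH 7.0 with 1 uM ZnSO4 and 0.01% Tween20 was preincubated with library compounds in DMSO. Nitrocefin (50 uM stock) was then added, and absorbance at 485 nm was read at the kinetic plateau.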
% is scaled to controls: 0 for no effect and ±100 for the full control effect.

Question: Which “activity change, negative = inhibition” value does the source give for `NC(=O)c1ccccc1` here?
Answer: 2.54% (inactive)

Question: For `COc1ccc(CCn2nnnc2C2(c3ccc(C)cc3)CC2)cc1`, which “activity change, negative = inhibition” value is on record?
Answer: 3.87% (inactive)

Question: For `Oc1cc(O)c2c(c1)O[C@H](c1ccc(O)c(O)c1)[C@@H](O)C2`, which “activity change, negative = inhibition” value is on record?
Answer: 3.92% (inactive)

Question: `COc1ccc2c(c1)c(CC(=O)O)c(C)n2C(=O)c1ccccc1` was tested. Which “activity change, negative = inhibition” value did it give?
Answer: -0.15% (inactive)

What follows are compounds tested against Glutathione peroxidase 1 (Homo sapiens) (UniProt P07203) (assay: Primary qHTS Assay for Inhibitors of Recombinant Selenoprotein Glutathione Peroxidase 1 (GPX1) (AID 1845191; also: nearly all actives have a fitted effect of over 65% in size)). Conditions: recombinant GPX1, GR-coupled NADPH fluorescence, 15 min; series mostly up to 48.8 µM; activity, negative = inhibition: at the top concentration.
Glutathione peroxidase 1 (Homo sapiens), sequence (P07203 whole entry, looked up): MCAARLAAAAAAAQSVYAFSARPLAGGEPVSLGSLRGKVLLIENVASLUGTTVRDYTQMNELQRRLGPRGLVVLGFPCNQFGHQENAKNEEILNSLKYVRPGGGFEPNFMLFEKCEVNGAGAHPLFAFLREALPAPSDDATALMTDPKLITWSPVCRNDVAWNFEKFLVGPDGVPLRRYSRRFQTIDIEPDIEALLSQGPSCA
Procedure, shortened: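 NADPH consumption tracked by fluorescence at 340/450 nm between t=0 and t=15 min, room temperature. Final mix: 10 nM GPX1, 100 nM glutathione reductase, 1 mM GSH, 0.5 mM NADPH, 0.5 mM cumene hydroperoxide, 0.01% BSA; 30 min compound–enzyme preincubation.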

Question: For `CC(=O)O[C@H]1CC2(C)[C@@H](C[C@@H](O)[C@H]3[C@@]4(C)CC[C@@H](O)[C@@H](C)[C@@H]4CC[C@@]32C)C1=C(CCC=C(C)C)C(=O)O` (stereo not given in full), which Potency is on record?
Answer: inactive

Question: For `O=C(O)/C=C/c1ccc(O)c(O)c1`, which “outcome” value is on record?
Answer: inactive

Question: For `O=C(O)c1ccccc1Nc1cccc(OCc2ccc3ccccc3n2)c1`, which “activity, negative = inhibition” value is on record?
Answer: -6.98% (inactive)

Question: Which “activity, negative = inhibition” value does the source give for `O=c1onc2n1-c1cc(Br)ccc1OC2` here?
Answer: -7.5% (inactive)

Question: How did the “activity, negative = inhibition” value turn out when `Cc1nc2c(OCc3ccccc3)cccn2c1CC#N` was run?
Answer: 1.77% (inactive)

Question: With `CN1CCC2(CCN3CCc4c(oc5ccccc45)C3C2)N(C)C1=O` (stereo not given) as the compound, how does the “activity, negative = inhibition” value read?
Answer: 4.77% (inactive)

Question: Which “activity, negative = inhibition” value does the source give for `O=C1Nc2ccc(I)cc2/C1=C/c1cc(Br)c(O)c(Br)c1` here?
Answer: 1.59% (inactive)

Question: For `Nc1ncnc2c1nc(Sc1ccc(Cl)cc1)n2[C@H]1OC2COP(=O)(O)O[C@@H]2C1O` (stereo not given in full), which “activity, negative = inhibition” value is on record?
Answer: -22.2% (inactive)

Question: For `C[N+](C)(C)CC=O`, which “activity, negative = inhibition” value is on record?
Answer: -17.7% (inactive)

Question: With `CCCCCCCCCC[Si](C)(C)CCC(=O)NC(Cc1ccc(C)cc1)c1ccccc1` (stereo not given) as the compound, how does the “outcome” value read?
Answer: inactive

Question: How did the “activity, negative = inhibition” value turn out when `NC(=O)CNCCC(c1ccccc1)c1ccccc1` was run?
Answer: 4.94% (inactive)

Question: Which “activity, negative = inhibition” value does the source give for `C[C@H](O)C(=O)C1=Nc2c(nc(N)[nH]c2=O)NC1` here?
Answer: -25.3% (inactive)

Question: How did the “outcome” value turn out when `NC1CCN(O)C1=O` (stereo not given) was run?
Answer: inactive

Question: With `CN(C)C(=O)/N=N/C(=O)N(C)C` as the compound, how does the “outcome” value read?
Answer: inactive

Question: Which “activity, negative = inhibition” value does the source give for `c1ccc(C(NCc2cccnc2)(c2ccccc2)c2ccccc2)cc1` here?
Answer: -14.5% (inactive)

Question: With `CCCn1c(=O)c(C)cn2nc(N)nc12` as the compound, how does the “outcome” value read?
Answer: inactive
